This passage reports growth inhibition, inhibition and outcome results from PubChem BioAssay.

A number with no mark means an inactive call. For some of these results: Results with a measured potency or affinity are listed apart. The source made the active and inactive calls. Unless noted, how the calls were made is not given here.

Test [1] is described as follows: antimalarial activity against Dd2 strain (AID 2302;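 active means growth inhibition above 50% at the single 2 µM test dose, taken to imply half-maximal potency below 2 µM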;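 further: 0% = DMSO untreated growth and 100% = chloroquine plus artemisinin killed control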). Particulars: P. falciparum Dd2 in RBCs, LDH growth readout, 72 h; at 2 µM; stronger effect = higher value.
Test [2] in a line: HepG2 cytotoxicity, primary screen, cytotoxicity control for P. falciparum antimalarial project, cell-based, ATP luminescence (AID 2303;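 active means inhibition above 50%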;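 further: 0% = DMSO wells and 100% = digitonin-killed cells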). Particulars: HepG2 viability, 24-48 h, at 10 µM, stronger effect = higher value.
The target of test [3] is L-lactate dehydrogenase (Plasmodium falciparum (isolate CDC / Honduras)) (UniProt Q27743). The experiment in a line: PfLDH activity inhibition – cell lysate, 3D7 strain, counter-screen for P. falciparum growth inhibition project (AID 2304).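 Further: 0% = vehicle and 100% = reference inhibitor.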 Particulars: P. falciparum 3D7 crude extract, LDH APAD/NBT absorbance; at 2 µM; stronger effect = higher value.
Chain of L-lactate dehydrogenase (Plasmodium falciparum (isolate CDC / Honduras)) (Q27743 whole entry, looked up): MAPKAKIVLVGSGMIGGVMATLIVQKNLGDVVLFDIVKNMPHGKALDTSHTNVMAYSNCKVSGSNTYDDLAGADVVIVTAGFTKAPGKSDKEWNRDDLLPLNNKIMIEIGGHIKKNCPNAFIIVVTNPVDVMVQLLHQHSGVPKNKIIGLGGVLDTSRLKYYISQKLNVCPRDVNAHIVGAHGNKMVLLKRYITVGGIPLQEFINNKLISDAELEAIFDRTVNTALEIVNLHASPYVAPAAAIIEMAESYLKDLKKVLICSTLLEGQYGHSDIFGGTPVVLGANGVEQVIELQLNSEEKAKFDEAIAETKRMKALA
Test [4] can be described thus: inhibition of 3D7 malaria parasite growth – strain 3D7 (AID 2306).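 Further: 0% = DMSO wells and 100% = chloroquine plus artemisinin control wells.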 As to conditions: P. falciparum 3D7 erythrocytic growth, LDH absorbance, 72 h; at 2 µM; stronger effect = higher value.
The target in test [5] is Calcium-dependent protein kinase 1 (Plasmodium falciparum (isolate 3D7)) (UniProt P62344). The experiment in a line: PfCDPK1 kinase inhibitors, biochemical, TCAMS library (AID 1159585; cut-off not given, nearly all actives have IC50 up to about 0.98 µM;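 further: inhibitors leave more ATP so luminescence rises with inhibition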). As to conditions: recombinant PfCDPK1, Kinase-Glo ATP depletion luminescence.
Chain of Calcium-dependent protein kinase 1 (Plasmodium falciparum (isolate 3D7)) (P62344 whole entry, looked up): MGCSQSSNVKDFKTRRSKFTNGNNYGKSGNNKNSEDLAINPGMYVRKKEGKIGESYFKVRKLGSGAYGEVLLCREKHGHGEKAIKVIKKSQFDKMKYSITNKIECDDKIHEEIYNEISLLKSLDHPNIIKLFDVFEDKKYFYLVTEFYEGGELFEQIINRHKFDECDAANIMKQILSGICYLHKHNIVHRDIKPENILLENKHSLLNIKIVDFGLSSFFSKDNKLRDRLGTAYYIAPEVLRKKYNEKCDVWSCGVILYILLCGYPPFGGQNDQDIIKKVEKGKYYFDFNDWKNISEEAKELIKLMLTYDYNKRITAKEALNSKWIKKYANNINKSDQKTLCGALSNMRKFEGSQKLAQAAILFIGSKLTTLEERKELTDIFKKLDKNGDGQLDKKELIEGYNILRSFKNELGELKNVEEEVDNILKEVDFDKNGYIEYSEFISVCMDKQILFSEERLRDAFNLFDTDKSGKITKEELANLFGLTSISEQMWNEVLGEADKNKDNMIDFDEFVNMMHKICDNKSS
Test [6] addresses Plasmodium falciparum protein kinase 6 (PK6, PF3D7_1337100) (UniProt Q8IDW1). The experiment in a line: PfPK6 kinase inhibitors, biochemical, TCAMS library (AID 1159586). Particulars: recombinant PfPK6, Kinase-Glo ATP depletion luminescence.
Test [7] deals with Protein kinase 7 (PK7), Plasmodium falciparum 3D7 (PF3D7_0213400) (UniProt Q7YTF7). The experiment in a line: inhibition of Plasmodium PK7 catalytic activity – biochemical, TCAMS antimalarial set, Kinase-Glo luminescence (AID 1159587). Particulars: recombinant PfPK7, Kinase-Glo ATP depletion luminescence.
Chain of Protein kinase 7 (PK7), Plasmodium falciparum 3D7 (PF3D7_0213400) (Q7YTF7 1-343): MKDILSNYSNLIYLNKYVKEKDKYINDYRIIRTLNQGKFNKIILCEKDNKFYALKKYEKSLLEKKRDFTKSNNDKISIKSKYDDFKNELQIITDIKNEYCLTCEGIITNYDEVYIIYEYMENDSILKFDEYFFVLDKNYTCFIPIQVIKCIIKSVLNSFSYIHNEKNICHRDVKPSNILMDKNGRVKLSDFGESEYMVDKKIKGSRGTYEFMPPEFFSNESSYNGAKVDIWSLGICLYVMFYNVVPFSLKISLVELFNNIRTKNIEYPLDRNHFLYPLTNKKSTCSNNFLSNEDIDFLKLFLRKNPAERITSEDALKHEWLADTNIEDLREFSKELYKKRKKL
For test [8], the target named is Calcium-dependent protein kinase 4 (Plasmodium falciparum (isolate 3D7)) (UniProt Q8IBS5). The experiment in a line: PfCDPK4 kinase inhibitors, biochemical, TCAMS library (AID 1159588; cut-off not given, nearly all actives have IC50 up to about 0.91 µM). As to conditions: recombinant PfCDPK4, Kinase-Glo ATP depletion luminescence.
Chain of Calcium-dependent protein kinase 4 (Plasmodium falciparum (isolate 3D7)) (Q8IBS5 whole entry, looked up): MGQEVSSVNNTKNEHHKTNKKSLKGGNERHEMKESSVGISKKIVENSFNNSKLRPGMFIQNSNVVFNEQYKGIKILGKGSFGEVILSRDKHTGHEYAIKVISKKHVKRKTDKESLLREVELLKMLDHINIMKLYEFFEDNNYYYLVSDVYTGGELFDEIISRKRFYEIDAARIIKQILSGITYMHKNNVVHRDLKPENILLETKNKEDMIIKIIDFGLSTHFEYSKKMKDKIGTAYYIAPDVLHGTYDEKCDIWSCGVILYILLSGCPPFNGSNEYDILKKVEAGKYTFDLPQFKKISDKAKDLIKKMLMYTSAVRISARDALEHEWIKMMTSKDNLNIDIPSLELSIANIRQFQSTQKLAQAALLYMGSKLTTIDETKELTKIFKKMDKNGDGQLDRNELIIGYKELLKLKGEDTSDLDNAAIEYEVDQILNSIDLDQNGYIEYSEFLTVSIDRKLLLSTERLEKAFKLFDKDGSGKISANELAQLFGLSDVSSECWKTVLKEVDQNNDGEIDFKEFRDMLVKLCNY

Chain of Plasmodium falciparum protein kinase 6 (PK6, PF3D7_1337100) (Q8IDW1 1-305): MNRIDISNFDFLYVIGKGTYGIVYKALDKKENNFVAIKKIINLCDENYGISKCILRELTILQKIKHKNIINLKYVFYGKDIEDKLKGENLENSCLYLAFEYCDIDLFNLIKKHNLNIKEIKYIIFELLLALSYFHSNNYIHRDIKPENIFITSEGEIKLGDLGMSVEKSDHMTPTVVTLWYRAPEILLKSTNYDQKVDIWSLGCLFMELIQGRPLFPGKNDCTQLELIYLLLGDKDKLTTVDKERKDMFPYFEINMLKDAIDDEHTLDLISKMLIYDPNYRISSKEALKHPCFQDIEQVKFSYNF

Consider `Cc1ccccc1CNC(=O)Nc1cccc(-c2csc(N=C(N)N)n2)c1`, for which the values for the growth inhibition in test [1] and in test [4] were 14% and 99% (active), respectively. Further, the inhibition was 2% in test [2] and -2% in test [3]. Also, the outcome in test [5], in test [6], in test [7] and in test [8] was inactive.

For `O=C(Nc1cccc(-c2csc(NC(=O)c3ccc4ccccc4c3)n2)c1)c1ccc2ccccc2c1`, the growth inhibition in test [1] is 35%; in test [4], 89% (active). The figures for the inhibition in test [2] and in test [3] were 3% and -2%, respectively. Further, the outcome in test [5], in test [6], in test [7] and in test [8] was inactive.

In the case of `O=C(NCCCN1CCC(N2CCCCC2)CC1)c1ccc2nc(N3CCCCC3)sc2c1`, the growth inhibition in test [1] was 20%; in test [4], 89% (active). Further, the figures for the inhibition in test [2] and in test [3] were 11% and -1%, respectively. Moreover, the outcome in test [5], in test [6], in test [7] and in test [8] was inactive.

For `Cc1ccc(O)cc1Nc1ccnc2cc(-c3csc(CN(C)CCN(C)C)n3)ccc12`, the values for the growth inhibition in test [1] and in test [4] were 80% (active) and 101% (active), respectively. Moreover, the figures for the inhibition in test [2] and in test [3] were 3% and 4%, respectively. Also, the result in test [5], in test [6], in test [7] and in test [8] was inactive.

Regarding `Cc1cc(CN2CC[C@H](NC(=O)c3ccc(Cl)c(Cl)c3)C2)ccc1OCCCN(C)C`, the growth inhibition in test [1] is 35%; in test [4] it was 99% (active). The inhibition in test [2] is 41%; in test [3], 0%. Further, the result in test [5], in test [6], in test [7] and in test [8] was inactive.

On to `COc1ccc2c(c1)CCCC2NCCCCNC(=O)c1ccc(NC(=O)c2ccc(Cl)cc2)cc1` (stereo not given), for which the figures for the growth inhibition in test [1] and in test [4] were 49% and 100% (active), respectively. Besides, the results for the inhibition in test [2] and in test [3] were 27% and -7%, respectively. Besides, the result in test [5], in test [6], in test [7] and in test [8] was inactive.

Consider `CCN1CCN(CCCNc2c3ccc(Cl)cc3nc3ccc(OC)cc23)CC1`, for which the growth inhibition was 100% (active) in test [1] and 97% (active) in test [4]. Moreover, the inhibition is 34% in test [2] and -5% in test [3]. Moreover, the result in test [5], in test [6], in test [7] and in test [8] was inactive.

Consider `CCN(C(=O)c1ccc(NC(=O)c2cccs2)cc1)c1nc2c(C)cccc2s1`, for which the figures for the growth inhibition in test [1] and in test [4] were 85% (active) and 89% (active), respectively. The results for the inhibition in test [2] and in test [3] were 24% and -3%, respectively. In addition, the outcome in test [5], in test [6], in test [7] and in test [8] was inactive.

In the case of `Cc1nnc(-c2ccc3ccccc3c2)c2cn(-c3cccc([N+](=O)[O-])c3)nc12`, the growth inhibition in test [1] is 67% (active); in test [4], 91% (active). Besides, the inhibition in test [2] was 29%; in test [3] it was 3%. The outcome in test [5], in test [6], in test [7] and in test [8] was inactive.

As to `O=C(N[C@@H](Cc1ccccc1)[C@H](O)CNCCC(F)(F)F)c1cccc(OCC2CC2)c1`, the growth inhibition is 95% (active) in test [1] and 98% (active) in test [4]. Also, the inhibition in test [2] was 0%; in test [3] it was -1%. The result in test [5], in test [6], in test [7] and in test [8] was inactive.

Regarding `CS(=O)(=O)CCNCc1nc(-c2ccc3c(Nc4ccc(Oc5ccccn5)cc4)ccnc3c2)cs1`, the growth inhibition in test [1] was 89% (active); in test [4] it was 100% (active). Also, the inhibition in test [2] is 9%; in test [3] it was -1%. The outcome in test [5], in test [6], in test [7] and in test [8] was inactive.

For the molecule `COc1ccccc1-c1[nH]c2ccccc2c1CN1CCC(c2c(C)cccc2C)CC1`, the growth inhibition in test [1] is 13%; in test [4], 96% (active). The inhibition was 49% in test [2] and 3% in test [3]. The result in test [5], in test [6], in test [7] and in test [8] was inactive.

As for `CCN(CC)C(=O)C1CCCN(C(=O)Nc2cc(C(F)(F)F)cc(C(F)(F)F)c2)C1` (stereo not given), the growth inhibition in test [1] is 98% (active); in test [4], 86% (active). Also, the inhibition is 0% in test [2] and -2% in test [3]. Also, the outcome in test [5], in test [6], in test [7] and in test [8] was inactive.

For `Cc1nc(N)nc(N)c1Oc1cccc(Cl)c1`, the growth inhibition in test [1] was -3%; in test [4] it was 94% (active). Also, the inhibition in test [2] is 49%; in test [3], 3%. Also, the result in test [5], in test [6], in test [7] and in test [8] was inactive.

As for `Cc1cc(C(=O)N[C@H]2CCN(Cc3ccc(OCCCN(C)C)cc3)C2)ccc1Br`, the growth inhibition in test [1] is 62% (active); in test [4] it was 97% (active). Further, the inhibition is 88% (active) in test [2] and -4% in test [3]. For the same molecule, the result in test [5], in test [6], in test [7] and in test [8] was inactive.

As for `COc1ccc2ncc(F)c(CCN3CC[C@@H](CNCc4cc(C)c5c(c4)OCCO5)C3)c2n1`, the values for the growth inhibition in test [1] and in test [4] were 44% and 98% (active), respectively. For the same molecule, the inhibition was 22% in test [2] and 0% in test [3]. Besides, the result in test [5], in test [6], in test [7] and in test [8] was inactive.

With `Clc1ccc(CNC2CCN(CC3CCCCC3)CC2)cc1`, the growth inhibition in test [1] is 15%; in test [4] it was 92% (active). For the same molecule, the inhibition in test [2] was 12%; in test [3] it was 5%. The outcome in test [5], in test [6], in test [7] and in test [8] was inactive.

Turning to `COc1ccc2nccc([C@@H](O)CN3CCC(NC(=O)C(c4cc5ccccc5o4)N4CCN(c5ccccc5)CC4)CC3)c2c1` (stereo not given in full), the growth inhibition in test [1] and in test [4] was 99% (active) in each case. In addition, the inhibition in test [2] is 19%; in test [3] it was -2%. The outcome in test [5], in test [6], in test [7] and in test [8] was inactive.

In the case of `c1ccc(OCCOc2ccc(Nc3ccnc4cc5ccccc5cc34)cc2)cc1`, the values for the growth inhibition in test [1] and in test [4] were 96% (active) and 102% (active), respectively. Besides, the figures for the inhibition in test [2] and in test [3] were 44% and 7%, respectively. Further, the outcome in test [5], in test [6], in test [7] and in test [8] was inactive.

For `Cc1c(Cn2nc(Cl)c(N3CCNCC3)cc2=O)cccc1NC(=O)Nc1ccc(-c2ccccc2)cc1`, the growth inhibition was 29% in test [1] and 80% (active) in test [4]. The inhibition in test [2] was 96% (active); in test [3], 2%. Besides, the result in test [5], in test [6], in test [7] and in test [8] was inactive.
